Records with an inconclusive call do not appear. Calls of active or inactive are those of the source. Unless noted, calls follow the shape of the dose curve; as a rule, active = well fitted curve in the direction sought with a large enough effect; inconclusive = small, poorly fitted or top-dose-only effect, or another doubt; inactive = no such curve, though single readings can be large; an effect the other way counts as inactive or inconclusive.
Key:
[1] = Cellular Toxicity (caspase-3) MRC-5 (AID 659)
Summary of the method: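 MRC-5 fibroblasts, 1500/well; 16 h cpd, 37 °C; Caspase-Glo 3/7, 1 h RT; lumi read. Norm: DMSO = 0%, 10 uM staurosporine = 100%. Hill-fit AC50 from qHTS conc-response.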

[2] = Cellular Toxicity (caspase-3) Mesangial (AID 660);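 also: combined caspase 3 and 7 activity read by Caspase-Glo luminescence; cells exposed to compound for 16 h before the caspase read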
Summary of the method: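 Luminescent Caspase-Glo 3/7 readout (aminoluciferin substrate cleavage, 20 min RT) after 16 h compound exposure at 37 °C of normal human mesangial cells. Signal increase normalized between DMSO basal and 100 uM tamoxifen; Hill-equation AC50.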

[3] = Cellular Toxicity (caspase-3) SK-N-SH (AID 661)
Summary of the method: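 Luminescent Caspase-Glo 3/7 read-out after 16 hr compound exposure of SK-N-SH neuroblastoma cells at 37 °C. Signal increase normalized to DMSO (basal) and 10 uM staurosporine (100%); AC50 from Hill equation fits of qHTS concentration-response data.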

[4] = Cellular Toxicity (caspase-3) H-4-II-E (AID 663);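 also: cells exposed to compound for 16 hr before readout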
Summary of the method: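 H-4-II-E rat hepatoma, 1500 cells/well, 5 hr settle at 37 °C; compound 16 hr, 37 °C, complete medium; Caspase-Glo 3/7, 20 min RT; luminescence. DMSO = 0%, 100 uM tamoxifen = 100%; Hill-equation AC50.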

[5] = Cellular Toxicity (caspase-3) Hek293 (AID 664);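 also: cells exposed to compound for 16 h at 37 °C before readout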
Summary of the method: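 Luminescent Caspase-Glo 3/7 readout (aminoluciferin release) in HEK293 cells after 16 h compound treatment, 37 °C. Normalization: DMSO = basal, 100 uM tamoxifen = 100% stimulation. Concentration-response fitted with standard Hill equation for AC50.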

[6] = Cellular Toxicity (caspase-3) N2a (AID 665);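 also: compound exposure lasted 16 h at 37 °C before readout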
Summary of the method: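 Luminescent Caspase-Glo 3/7 readout in N2a mouse neuroblastoma cells after 16 h compound exposure at 37 °C. Signal scaled to DMSO (basal) and 10 uM staurosporine (100%). Concentration-response fitted with Hill equation for AC50.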

[7] = Cellular Toxicity (caspase-3) NIH 3T3 (AID 666)
Summary of the method: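 NIH 3T3, 1000 cells/well, 5 hr settle then 16 hr compound at 37°C; Caspase-Glo 3/7, 20 min RT, luminescence. DMSO = basal, 100 uM tamoxifen = 100%. Hill-equation AC50, qHTS.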

[8] = Cellular Toxicity (caspase-3) Renal Proximal Tubule (AID 667);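 also: cells exposed to compound for 16 hours at 37 °C before detection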
Summary of the method: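 AC50 derived by standard Hill fit of concentration-response data, normalized between DMSO basal and 10 uM staurosporine as 100% stimulation. Cells: primary rat kidney proximal tubule, 16 h treatment at 37 °C.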

[9] = Cell Viability - LYMP2-001 (AID 921);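 also: series mostly up to about 92 µM; cells exposed to compound for 24 h at 37 °C; nearly all actives have a fitted effect of over 70% in size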
Summary of the method: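 Steps: seed 2500 lymphoblastoid cells/well; 5 hr, 37 C; add compound; 24 hr, 37 C; CellTiter-Glo reagent, 30 min room temperature; read luminescence. Concentration-response modeled by Hill equation for AC50.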

[10] = MultiTox-Fluor Cytotoxicity Assay - LYMP1-001 - Dead Cells (AID 946)
Summary of the method: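 LYMP1-001 lymphoblastoid cells (2500/well) treated 16 h at 37 C. Dead-cell protease cleavage of bis-AAF-R110 read at Ex/Em 485/520. Normalized to DMSO and 15 uM tetraoctylammonium bromide; AC50 from Hill fits.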

[11] = MultiTox-Fluor Cytotoxicity Assay - LYMP1-001 - Live Cells (AID 947)
[12] = Cell Viability - LYMP1-002 - Assay at 16 hr (AID 948)
Summary of the method: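 Seed 2500 LYMP1-002 cells per well in complete medium and hold 5 hr at 37 C. Add compound across a concentration series and incubate 16 hr at 37 C. Add CellTiter-Glo, wait 30 min at room temperature, read luminescence.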

[13] = MultiTox-Fluor Cytotoxicity Assay - LYMP1-002 - Live Cells (AID 955)
Summary of the method: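 LYMP1-002 lymphoblastoid cells; 2500 cells/well; 16 hr compound exposure, 37 C; MultiTox-Fluor reagent 60 min RT; live-cell fluorescence Ex/Em=405/510; qHTS concentration-response, Hill-equation AC50; tetraoctylammonium bromide positive control.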

[14] = MultiTox-Fluor Cytotoxicity Assay - LYMP1-003 - Dead Cells (AID 961); also: nearly all actives have a fitted effect of over 70% in size
Summary of the method: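 LYMP1-003 human lymphoblastoid cells (2500/well) exposed to compound 16 h at 37 C in complete medium; dead-cell protease read with bis-AAF-R110 fluorescence (Ex/Em 485/520) after 60 min at room temperature. Normalized to DMSO and 15 uM tetraoctylammonium bromide; AC50 from Hill fit.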

[15] = MultiTox-Fluor Cytotoxicity Assay - LYMP1-003 - Live Cells (AID 962);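 also: cytotoxic hits lower the live-cell protease signal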
Summary of the method: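 Readout: live-cell fluorescence (Ex/Em=405/510) from GF-AFC cleavage after 60 min MultiTox-Fluor reagent at room temperature. Lymphoblastoid LYMP1-003 cells, 16 hr compound treatment, 37 C. Concentration-response fitted to standard Hill equation for AC50.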

[16] = Cell Viability - LYMP1-003 - Assay at 24 hr (AID 963)
Summary of the method: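 CellTiter-Glo luminescence (intracellular ATP) read after 24 hr, 37 C compound exposure of 2500 LYMP1-003 human lymphoblastoid cells/well in complete medium; qHTS concentration series; AC50 via standard Hill equation.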

[17] = Cell Viability - LYMP2-013 (AID 970);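 also: series mostly up to about 92 µM; cells exposed to compound for 24 h at 37 °C; nearly all actives have a fitted effect of over 55% in size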
Summary of the method: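 CellTiter-Glo luminescence (cellular ATP) read after 30 min at RT. Cells: human lymphoblastoid line, 2500/well, 24 hr compound exposure at 37 C. Tetraoctylammonium bromide positive control; AC50 via standard Hill fit of qHTS titrations.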

[18] = qHTS assay for small molecule agonists of the antioxidant response element (ARE) signaling pathway measured by Nrf2-dependant transcriptional activity (AID 720636; active = well fitted curve in the direction sought with a large enough effect in the repeat runs; an effect the other way counts as inactive or inconclusive; also: potency is read from the fitted curve at half-maximal effect)
Summary of the method: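 Nrf2-dependent transcription read as ONE-Glo luciferase signal from ARE-luc HepG2 reporter cells after 16 hr compound treatment at 37 C, 5% CO2, in assay medium with 1% dialyzed FBS.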

[19] = qHTS assay for small molecule antagonists of the retinoid-related orphan receptor gamma (ROR-gamma) signaling pathway - cell viability counter screen (AID 720652; active = well fitted curve in the direction sought with a large enough effect in the repeat runs; an effect the other way counts as inactive or inconclusive;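 also: CHO reporter cells with doxycycline-induced ROR-gamma expression; series mostly up to about 92 µM; compound exposure lasted 16 hr before ATP read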)
Summary of the method: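 CHO RORE-LUC/TET-ROR line, 1,000 cells/well, 37 C 5% CO2 5 hr; cpd or DMSO + doxycycline induction, 16 hr. CellTiter-Glo, 30 min RT, luminescence = ATP content.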

[20] = qHTS assay for small molecule activators of the human pregnane X receptor (PXR) signaling pathway (AID 720659; call rule not given here)

Measured: Potency

CC(C)(c1ccc(OCC2CO2)cc1)c1ccc(OCC2CO2)cc1 (stereo not given)
inactive: [1] | [2] | [3] | [4] | [5] | [6] | [7] | [8] | [9] | [10] | [11] | [12] | [13] | [14] | [15] | [16] | [17] | [19] | [20]
active: [18] 66.8 µM

Source: PubChem BioAssay (NCATS)
